Tau filament bind: qHTS Assay for Tau Filament Binding; Microtubule-associated protein tau (Homo sapiens), P10636; recombinant tau filaments, thioflavin S fluorescence, 15 h; filaments grown with octadecylsulfate alongside compound; Potency, µM (top dose mostly 57.1 µM), inactives show at the top dose activity change, negative = inhibition; 71,000 tested, 2% active; AID 596, 2007;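 further: on the % scale 0 is the no-effect control and ±100 the full control effect; actives lower thioflavin S fluorescence by blocking filaments or displacing dye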
Target sequence (P10636 whole entry, looked up): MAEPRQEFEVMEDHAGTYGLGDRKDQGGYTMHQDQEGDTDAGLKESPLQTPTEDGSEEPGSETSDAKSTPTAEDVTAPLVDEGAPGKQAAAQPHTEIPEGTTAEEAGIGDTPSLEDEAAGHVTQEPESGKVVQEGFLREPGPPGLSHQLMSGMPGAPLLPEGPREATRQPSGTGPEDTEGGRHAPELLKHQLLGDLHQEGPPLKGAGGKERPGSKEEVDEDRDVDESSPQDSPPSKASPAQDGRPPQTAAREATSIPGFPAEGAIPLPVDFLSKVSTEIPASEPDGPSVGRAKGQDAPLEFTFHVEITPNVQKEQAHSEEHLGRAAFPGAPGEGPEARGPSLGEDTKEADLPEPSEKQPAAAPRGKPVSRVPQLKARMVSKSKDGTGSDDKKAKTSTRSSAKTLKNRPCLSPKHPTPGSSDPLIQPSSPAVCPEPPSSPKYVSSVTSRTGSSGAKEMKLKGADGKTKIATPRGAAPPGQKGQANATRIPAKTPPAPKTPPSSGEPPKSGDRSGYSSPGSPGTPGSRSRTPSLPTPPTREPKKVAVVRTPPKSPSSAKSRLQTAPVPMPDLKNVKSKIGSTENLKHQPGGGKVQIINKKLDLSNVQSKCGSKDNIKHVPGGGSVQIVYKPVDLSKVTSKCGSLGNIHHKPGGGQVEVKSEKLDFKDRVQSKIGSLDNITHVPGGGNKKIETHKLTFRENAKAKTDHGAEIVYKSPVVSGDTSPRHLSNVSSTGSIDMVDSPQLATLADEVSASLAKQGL
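Assay mix: 1 uM His-tagged tau, 30 uM sodium octadecylsulfate, thioflavine S dye in HEPES/NaCl/DTT buffer. Compound is added prior to the inducer. Fluorescence after 15 h at 37 C.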
Bst PK mod: Pyruvate Kinase | purified pyruvate kinase, luminescence ATP production; ribose 5-phosphate activator present at AC10 | Potency, µM | 51,000 tested, 1.2% active; in the data active means potency below about 11 µM; inconclusive means mostly about 12 µM to 25 µM;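 the screen sought inhibitors and activators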;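 further: scaled between full activation by ribose 5 phosphate and full inhibition by luteolin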
USP2a inhib: qHTS Assay for Inhibitors of Ubiquitin-specific Protease USP2a | USP2a enzymatic assay, qHTS inhibition | Potency, µM (top dose mostly 38.3 µM), for inactives: at the top dose activity change, negative = inhibition, most hits filed as inhibitors | 60,000 tested, 0.1% active | AID 927, 2007; further: nearly all actives have a fitted effect of over 60% in size
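Inhibition is measured in a cell-free coupled assay with 20 nM USP2 core, 20 nM Ub-PLA2 and 20 uM NBD C6-HPC, 2.5 h incubation. Activity normalized to NEM control.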
15-hLO inh: qHTS Assay for Inhibitors of 15-hLO (15-human lipoxygenase) | Polyunsaturated fatty acid lipoxygenase ALOX15 (Homo sapiens), P16050 | purified 15hLO-1, xylenol orange hydroperoxide absorbance | Potency, µM (highest dose often 57.1 µM), without a hit: at the highest dose activity change, negative = inhibition, hits mostly inhibitors | 74,000 tested, 1.4% active | AID 887, 2007; further: on the % scale 0 is the no-effect control and ±100 the full control effect; nearly all actives have a fitted effect of over 55% in size
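Hydroperoxide formed from arachidonic acid (50 uM) by purified human 15hLO-1 (40 nM) oxidizes ferrous iron, and the ferric-xylenol orange complex is read at 573 versus 405 nm. Compounds were preincubated 15 min; reaction ran 6 min at room temperature.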
GBA activity: Glucocerebrosidase. Potency, µM. Lysosomal acid glucosylceramidase (Homo sapiens), P04062. purified enzyme, resorufin glucoside fluorescence (screen aimed at inhibitors), 20 min. 48,000 tested, 1.1% active; in the data active means potency below about 15 µM; inconclusive means mostly about 16 µM to 33 µM;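 further: the screen sought inhibitors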
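Wild-type enzyme at 0.2 nM final in 50mM citric acid/KH2PO4, 10mM sodium taurocholate, 0.01% tween-20, pH 5.9, with resorufin beta-D-glucopyranoside at 30 uM final. Compounds titrated, 20 min at RT, red fluorescence read; AC50 from titration.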
Hsp90 Hop PPI: qHTS Assay for Disrupters of an Hsp90 Co-Chaperone Interaction. Hsp90 C-terminal peptide / TPR2A (Hop) interaction, human. AlphaScreen TPR2A-His6 binding biotin-Hsp90 C-terminal peptide. Potency, µM (top dose mostly 57 µM), for the others: at the top dose activity change, negative = inhibition. 71,000 tested, 0.44% active; active means well fitted curve in either direction with a large enough effect; inconclusive means small, poorly fitted or top-dose-only effect, or another doubt; further: on the % scale 0 is the no-effect control and ±100 the full control effect
Active calls of the source: *; i = inactive; ? = inconclusive; . = no result given; ! = a repeat was not active; [ ] = another dose, or the depositor's remark. Sampled rows, rich in hits. Any-hit rate of the full collection: about 4.6%. Unless noted, the call rests on the fitted dose curve; in most records, active means well fitted curve in the direction sought with a large enough effect; inconclusive means small, poorly fitted or top-dose-only effect, or another doubt; inactive means no such curve, though single readings can be large; an effect the other way counts as inactive or inconclusive. Potency means the concentration at half of the fitted maximal effect.

SMILES	Tau filament bind	Bst PK mod	USP2a inhib	15-hLO inh	GBA activity	Hsp90 Hop PPI
CCC(=O)Nc1ccc(C(=O)Cn2nc(C(=O)O)c3ccccc3c2=O)cc1	-17.9%	>57	4.5%	-9.6%	4.62*	-4.7%
C=CC(C1=CC(=O)C=CC1=O)c1ccccc1 (stereo unspecified)	.	.	-11.8%	?	.	.
CCOc1ccccc1N1Cc2cc(C)c(C)cc2C1	7.94µM*	.	.	-25.0%	.	?
CCN1C(=S)SC(=O)C1=C1C=C(C)N(Cc2ccco2)C(C)=C1	58.7%	.	16.1%	-10.6%	?	-18.2%
CC(=O)c1c(OC(=O)c2ccco2)c2ccccc2n1C	7.5%	.	-13.5%	25.1µM*	.	-3.5%
Cc1cc2cc(CCNC(=O)CC(C)(C)C)c(=O)[nH]c2cc1C	-3.0%	.	.	-11.3%	.	0.6%
O=C1c2ccccc2NC(c2ccco2)N1O (stereo unspecified)	-21.9%	.	-1.7%	-8.3%	.	-5.0%
COc1cc2[nH]c(=O)n(CCC(=O)NC3CCCC3)c(=O)c2cc1OC	3.8%	>57	5.9%	4.6%	>76.9	-1.1%
CCSc1nnc(NC(=O)c2cc(C)oc2C)s1	17.2%	>57	6.9%	-4.1%	10.9*	-4.8%
COc1ccc(C2CC(=O)c3ccc(OC)cc3O2)cc1 (stereo unspecified)	.	.	-4.6%	16.7%	.	.
O=C(c1ccc2c3c(cccc13)CC2)N1CCN(c2ncccn2)CC1	6.5%	6.05*	22.1%	-25.1%	>76.9	-2.6%
CC(=O)NCCOC(=O)Nc1ccncc1	5.1%	.	-1.8%	4.9%	.	-0.6%
N#CC(=C(/N)Sc1ccccc1N)/C(C#N)=C(/N)Sc1ccccc1N	?	.	6.0%	12.6µM*!	.	-22.1%
c1csc(-c2nnc3ccccn23)c1	-5.0%	6.99*	-3.0%	2.5%	>76.9	-1.0%
CCCCn1cnc2cc(NCc3cccc(OC)c3O)ccc21	-15.7%	>57	19.6%	18.6%	?	-6.9%
O=C1CC(C(=O)NC2CCCCC2)C(c2ccccc2)O1 (stereo unspecified)	5.4%	>57	-2.6%	4.3%	>76.9	-4.8%
CNC1=C(Br)C(=O)c2ccncc2C1=O	15.8µM*	.	.	-15.1%	.	?
COc1cc2cc(CN(Cc3nnnn3Cc3ccco3)C3CCCCC3)c(=O)[nH]c2cc1OC	329.1%	>57	244.6%	12.6µM*	>76.9	?
O=c1c(-c2ccc(F)cc2)nc2cncnc2n1Cc1ccccc1	-14.5%	.	17.2%	-9.6%	.	-13.0%
Cc1cc2oc3c(c(=O)c2cc1C)C(c1ccc(F)cc1)N(CCCN1CCOCC1)C3=O (stereo unspecified)	20µM*	.	.	-15.4%	.	-1.0%
Cc1cc(NC(=O)c2ccc3c(c2)C(=O)N(CCC(C)C)C3=O)no1	-14.4%	>57	4.9%	2.8%	>76.9	6.0%
CCOC(=O)C1CCN(C(=O)Nc2ccc3c(c2)nc(C)n3C)CC1	1.9%	>57	-0.6%	1.6%	.	-0.3%
CCOC(=O)C1CCN(C(=O)Nc2ccc3nc(-c4ccco4)c(-c4ccco4)nc3c2)CC1	0.794µM*	.	-23.0%	5.01µM*	.	-27.8%
COc1ccc(N2CCN(Cc3nc(N)nc(Nc4ccccc4OC)n3)CC2)cc1	-4.5%	>57	24.3%	16.2%	3.92*	?
N#Cc1c2c(nc(N)c1-c1ccccc1)CCCCC2	.	.	.	-4.0%	.	.
SMILES	Tau filament bind	Bst PK mod	USP2a inhib	15-hLO inh	GBA activity	Hsp90 Hop PPI
COC(=O)C1=C(C)NC(C)=C([N+](=O)[O-])[C@H]1c1ccccc1C(F)(F)F	31.6µM*	.	2.5%	-5.3%[25.6 µM]	.	-7.0%
O=c1c(-c2ccc(F)c(F)c2)nc2cncnc2n1Cc1ccccc1	12.6µM*	.	42.3%	-3.3%	.	-18.1%
O=S(=O)(NC1CCCCCC1)c1cccc2cccnc12	-7.8%	11*	5.8%	-7.6%	>76.9	1.0%
Cc1cc(NC(=O)NC(=O)c2ccc(F)cc2F)n[nH]1	8.6%	.	-0.9%	9.9%	>76.9	-5.2%
Cc1noc(C)c1S(=O)(=O)N1CCC(C(=O)N2CCN(C(=O)c3ccco3)CC2)CC1	-3.9%	>57	5.8%	3.1%	>76.9	-1.4%
C=CCn1c(-c2cccs2)nc2nc3ccccc3nc21	20µM*	.	0.9%	9.0%	>76.9	13.1%
CCN1C(=S)SC(=O)C1=C1C=C(C)OC(C)=C1	3.16µM*	>57	11.8%	-6.0%	.	-18.3%
COC(=O)c1sccc1NC(=O)c1c(C)noc1C	10.6%	>57	33.6%	?	12.1*	4.0%
O=C(O)[C@H](Cc1c[nH]c2ccccc12)N1C(=O)c2ccccc2C1=O	7.0%[11.4 µM]	.	.	23.7%[11.4 µM]	.	2.4%[11 µM]
COc1ccc(-c2nc3cnc(N4CCN(C)CC4)nc3n(Cc3cccs3)c2=O)cc1	261.6%	.	273.4%	-29.3%	.	-5.4%
CC(=O)N(c1cccc(C)c1)C1SC(=O)N(c2ccccc2)C1=O (stereo unspecified)	-1.5%	>57	-2.5%	2.3%	>76.9	0.6%
COc1ccccc1NC(=O)CSc1nnc(Cc2ccccc2)o1	-2.5%	>57	2.0%	-6.5%	>76.9	-0.3%
Cc1ccc(C)c(C(=O)c2c(C)nc3sccn23)c1	-7.6%	>57	3.6%	15.8µM*	>76.9	0.6%
Cn1nc(C(=O)Nc2sccc2C(N)=O)ccc1=O	25.1µM*	.	13.8%	0.8%	>76.9	0.3%
COc1cccc(C=Nc2cc(C)on2)c1O	-14.0%	.	-7.6%	15.6%	>76.9	-0.7%
CN(C)S(=O)(=O)c1ccc2c(c1)c(=O)c(C(=O)N1CCOCC1)cn2C	-1.8%	.	.	-10.9%	.	0.8%
O=C1C(=C2CCCCC2)SC(=S)N1Cc1ccco1	-24.4%[11.4 µM]	.	49.2%[7.66 µM]	3.98µM*	.	-2.5%[11 µM]
